Laboratory results reported in the supplement of paper PMC12669032.
Values without a mark were called inactive.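 Rule for the calls: active = AUC reduced over 20% with Padj below 0.05 in at least 2 of 3 replicates; inactive = otherwise.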

system: Collinsella aerofaciens; assay: growth AUC relative to DMSO control (median of replicates) (fraction); higher = more growth (less inhibition), active = hit call of the paper; conditions: 20 µM; 24 h
Method in brief: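 For each compound at 20 µM (1% DMSO), gut bacterial monocultures seeded at OD600 0.05 grew anaerobically in mGAM at 37 °C in round-bottom 96-well plates. Hourly OD600 readings over 24 h gave growth curves whose minimum OD was set to 0. Area under these curves was normalised to the plate median of solvent-only wells, or to row and column medians on the industrial chemical plate. Values are medians of three biological replicates grown on separate days.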

Row | SMILES | growth AUC
1 | O=C(O)Cc1c(Cl)ccc(Cl)c1Cl | 1
2 | COc1cc(OC)c(Cl)cc1N | 1.03
3 | O=S(Cc1ccc(Cl)cc1)c1ccc(Cl)cc1 (centres undefined) | 0.972
4 | Cc1cc(C)c(C2=C(O)C3(CCCC3)OC2=O)c(C)c1 | 1.04
5 | CN(C)C(=O)c1cccnc1S(N)(=O)=O | 1.01
6 | CCCN(CCOc1c(Cl)cc(Cl)cc1Cl)C(N)=O | 0.993
7 | Cc1nn(C)c(OCC(=O)c2ccccc2)c1C(=O)c1ccc(Cl)cc1Cl | 1.01
8 | CC(C)(C)Nc1nc(N)nc(Cl)n1 | 0.998
9 | COC(=O)c1c(Cl)nn(C)c1S(=O)(=O)NC(=O)Nc1nc(OC)cc(OC)n1 | 1.02
10 | [S] | 0.946
11 | CCCCCCCCc1c(CC)nc2ncnn2c1N | 0.926
12 | Cn1cc(C(=O)Nc2ccccc2-c2cc(F)c(F)c(F)c2)c(C(F)F)n1 | 0.987
13 | CCCOc1nc2ccc(I)cc2c(=O)n1CCC | 0.952
14 | CNc1nc(NC(C)C)nc(SC)n1 | 0.986
15 | CC(C)(C)[C@@H](O)[C@@H](Cc1ccc(Cl)cc1)n1cncn1 (mixture of isomers) | 0.967
16 | Cc1ccc2c(c1)[C@H](Nc1nc(N)nc(C(C)F)n1)[C@@H](C)C2 (some centres undefined) | 1.01
17 | CCN(CC)c1nc(C)cc(=O)[nH]1 | 1.01
18 | Clc1ccc(C(c2ccccc2Cl)C(Cl)Cl)cc1 (centres undefined) | 0.847
19 | CSc1nc(NC2CC2)nc(NC(C)(C)C)n1 | 1.06
20 | CCc1cccc(C)c1N(C(=O)C(=O)O)[C@@H](C)C(=O)O | 0.986

Row | SMILES | growth AUC
21 | CCNc1nc(NC(C)(C)C)[nH]c(=O)n1 | 0.95
22 | CC(C)N(C(=O)C(=O)O)c1ccccc1 | 0.981
23 | Cc1nn(C)c(F)c1C(=O)Nc1ccccc1C(C)CC(C)C (centres undefined) | 1.02
24 | CC(C)c1cc(Oc2ccccc2)cc(C(C)C)c1NC(=S)NC(C)(C)C | 1.03
25 | CCCCOCCOC(=O)COc1ccc(Cl)cc1Cl | 0.96
26 | CCOC(=O)C(C)Oc1ccc(Oc2nc3ccc(Cl)cc3o2)cc1 (racemic) | 0.947
27 | C/C=C/C(=O)Oc1c(C(C)CCCCCC)cc([N+](=O)[O-])cc1[N+](=O)[O-] (mixture of isomers) | 0.789 (active)
28 | c1ccc2c(c1)Cc1ccccc1-2 | 1.01
29 | CC(C)(C)C(O)/C(=C\c1ccc(Cl)cc1)n1cncn1 (centres undefined) | 0.969
30 | Oc1ccccc1 | 1
31 | Cc1c(Br)c2ccc(F)cc2n1S(=O)(=O)c1ncn(S(=O)(=O)N(C)C)n1 | 1.07
32 | NC(Cn1cncn1)C(=O)O (centres undefined) | 1.01
33 | CCCCC(CC)COC(=O)COc1ccc(Cl)cc1C (centres undefined) | 0.907
34 | c1ccc(CNc2ncnc3nc[nH]c23)cc1 | 1
35 | CON=C(Cc1cccnc1)c1ccc(Cl)cc1Cl | 0.945
36 | COC(=O)Cc1cccc2ccccc12 | 0.96
37 | CC1(C)C(=O)Oc2ccc(OS(C)(=O)=O)cc21 | 0.997
38 | CN(C)c1ccc(N=NS(=O)(=O)[O-])cc1.[Na+] | 1.02
39 | CCOC(=O)Cn1c(=O)sc2cccc(Cl)c21 | 0.936
